# “And” between values parts separate entries of the source, which are not always exact repeats. Identical values can stand only once. The source made the active and inactive calls.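 How the source made its calls, unless noted: active means inhibition at or above 50% relative to wild type and mutant plate controls; inactive means inhibition below 50%.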
# Key:
# [1] = loss of swimming-algae plug formation – whole organism, Chlamydomonas reinhardtii, WT vs cilia-less mutant, absorbance, 96-well, primary screen (AID 463189); settings: Chlamydomonas reinhardtii gravitaxis, OD600 absorbance, 2 days; at 10 µM; stronger effect = higher value;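 further: 0% = wild type cc124 cells in DMSO and 100% = ciliumless bld1 mutant cells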
# [2] = reduction of polyQ htt aggregates in cells – imaging, exon1htt(103Q)mCFP cells, high-content imaging, primary screen (AID 483;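 active means visual image review flags a hit and inhibition of aggregation exceeds 20%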;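 further: compound exposure lasted 3 days before fixation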;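 on nuclei count: percent of the per-plate median nuclei count of sample wells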); settings: exon1htt(103Q)mCFP cell line, aggregate imaging, at 2 µM; inhibition of aggregation: stronger effect = higher value; nuclei count: measured here: cell count, toxicity
# [3] = endothelial E-selectin expression blockers – imaging, HUVEC, immunofluorescence, MLSMR starter and 10KST1 sets, primary screen (AID 487;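 active means visually confirmed hit in the image check and inhibition above 20%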;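 on inhibition: signal is fraction of cell area covered by stained E-selectin grains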;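 on nuclei count: 100% = median nuclei count of all wells on the same plate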); settings: HUVEC TNFalpha-induced E-selectin immunofluorescence imaging, at 2 µM; inhibition: stronger effect = higher value; nuclei count: measured here: cell number, toxicity
# [4] = Primary imaging screen for DUSP6 inhibitors that restore phospho-Erk in transfected HeLa cells, chemical complementation (AID 609;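 active means compounds giving at least 50% inhibition in the cell-based MKP-3 phosphatase rescue imaging test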;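 on inhibition: phospho-Erk level distribution per well compared with pooled transfected vehicle control wells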); settings: HeLa MKP-3 transfected, phospho-Erk imaging KS statistic, at 10 µM, cells stimulated with TPA for 15 min
# [5] = molecular target: Dual specificity protein phosphatase 6 (Homo sapiens) (UniProt Q16828); experiment: as above; settings: HeLa MKP-3 transfected, phospho-Erk imaging KS statistic; at 10 µM; stronger effect = higher value; cells stimulated with TPA for 15 min
# [6] = molecular target: Voltage-gated potassium channel subunit beta-2 (Rattus norvegicus) (UniProt P62483); experiment: inhibitors of rat Kvbeta2 reductase activity – biochemical, NADPH fluorescence, primary screen (AID 622;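 active means fluorescence slope higher than the sample average by over 3 SD, cut at about -0.22 in these data, passing the limit was not always enough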;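 further: slope of raw intensity against log time taken from 70 to 1610 s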); settings: recombinant KvBeta, 4-cyanobenzaldehyde reduction, at 10 µM, stronger effect = higher value
# [7] = molecular target: Voltage-gated potassium channel subunit beta-2 (Rattus norvegicus) (UniProt P62483); experiment: enhancers of rat Kvbeta2 NADPH turnover – biochemical, NADPH fluorescence, primary screen (AID 623;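 active means NADPH fluorescence slope more negative than the mean of all samples by about 3 SD, 99.7% confidence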;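 further: fluorescence intensity change per second fitted from 20 to 320 s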); settings: Recombinant KvBeta, NADPH fluorescence decrease slope, 10 min; at 10 µM; stronger effect = lower value
# [8] = molecular target: Alpha-2C adrenergic receptor (Homo sapiens) (UniProt P18825); experiment: compounds altering alpha2C-coupled GIRK flux – cell-based, HEK293 alpha2C/GIRK1/2, thallium flux, primary screen (AID 624;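 active means fluorescence slope after compound addition differing from the mean of all screened samples at 99.7% confidence, in either direction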;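 further: slope of fluorescence ratio to pre-addition baseline per second over 15 to 24 s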); settings: thallium flux BTC fluorescence, at 10 µM, actives lie on both sides
# [9] = inhibitors of larval lipid processing in zebrafish, primary screen, whole organism, PED6 fluorescence, gall bladder and intestine (AID 686;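 active means a full or partial loss of lipid-probe fluorescence in the fish gall bladder, intestine or both, judged by eye; inactive means no fluorescence loss, or compound toxic to the fish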;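 further: larvae 5 to 7 days old with five fish per well; signal comes from phospholipase A2 cleavage of quenched PED6 carried via bile; overnight exposure to compound and PED6 before scoring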); settings: Zebrafish larvae PED6 lipid processing, fluorescence scoring; screened at 20 µM (by protocol)
# [10] = blockers of RIG-like receptor reporter activation – cell-based, Sendai virus stimulus, luciferase, 10K MLSCN set, TLR/RLR signaling modifier project, primary screen (AID 602276;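 active means inhibition at or above 50% at 10 µM; inactive means inhibition below 50%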;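 further: firefly luciferase from ISG56 promoter only with Renilla not read in this screen; 0% = Sendai virus plus DMSO and 100% = medium plus DMSO without virus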); settings: HEK293 RL24 IRF3 luciferase reporter, at 10 µM, stronger effect = higher value
# [11] = TLR3 IRF3 reporter activation blockers – cell-based, poly I:C stimulus, luciferase, 10K MLSCN set, primary screen (AID 602277;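 active means inhibition of the reporter signal at or above 50%; inactive means inhibition below 50%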); settings: HEK293-TLR3 RL24 IRF3 luciferase reporter, at 10 µM, stronger effect = higher value
# [12] = measured here: cell density z-score
# [13] = measured here: nuclear c-Myc green intensity z-score
# [14] = measured here: nuclear pErk red intensity z-score, stronger effect = higher value
# Sequence of Voltage-gated potassium channel subunit beta-2 (Rattus norvegicus) (P62483 whole entry, looked up): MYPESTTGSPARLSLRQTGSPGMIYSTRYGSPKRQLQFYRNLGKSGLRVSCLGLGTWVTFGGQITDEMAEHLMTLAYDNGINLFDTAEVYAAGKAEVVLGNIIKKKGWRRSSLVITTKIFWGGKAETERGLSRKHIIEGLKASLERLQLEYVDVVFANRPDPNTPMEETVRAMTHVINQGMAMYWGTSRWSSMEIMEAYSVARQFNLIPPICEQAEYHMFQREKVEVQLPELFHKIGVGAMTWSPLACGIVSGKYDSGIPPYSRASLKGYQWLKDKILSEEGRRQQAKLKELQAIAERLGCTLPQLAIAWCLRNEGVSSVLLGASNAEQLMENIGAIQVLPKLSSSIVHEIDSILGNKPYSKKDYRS
# Sequence of Alpha-2C adrenergic receptor (Homo sapiens) (P18825 whole entry, looked up): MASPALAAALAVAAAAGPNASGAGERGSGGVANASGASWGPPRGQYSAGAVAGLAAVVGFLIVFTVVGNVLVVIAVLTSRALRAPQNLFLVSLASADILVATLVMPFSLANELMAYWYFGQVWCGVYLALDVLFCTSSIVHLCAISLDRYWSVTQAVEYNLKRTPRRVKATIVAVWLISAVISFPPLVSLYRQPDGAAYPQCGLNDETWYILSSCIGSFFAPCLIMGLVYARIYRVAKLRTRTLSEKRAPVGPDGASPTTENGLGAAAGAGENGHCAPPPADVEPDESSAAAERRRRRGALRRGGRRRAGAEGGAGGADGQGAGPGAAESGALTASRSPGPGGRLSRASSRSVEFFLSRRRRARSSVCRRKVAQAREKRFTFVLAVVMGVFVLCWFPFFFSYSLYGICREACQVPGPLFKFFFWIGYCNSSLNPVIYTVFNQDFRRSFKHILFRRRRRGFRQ
# Sequence of Dual specificity protein phosphatase 6 (Homo sapiens) (Q16828 whole entry, looked up): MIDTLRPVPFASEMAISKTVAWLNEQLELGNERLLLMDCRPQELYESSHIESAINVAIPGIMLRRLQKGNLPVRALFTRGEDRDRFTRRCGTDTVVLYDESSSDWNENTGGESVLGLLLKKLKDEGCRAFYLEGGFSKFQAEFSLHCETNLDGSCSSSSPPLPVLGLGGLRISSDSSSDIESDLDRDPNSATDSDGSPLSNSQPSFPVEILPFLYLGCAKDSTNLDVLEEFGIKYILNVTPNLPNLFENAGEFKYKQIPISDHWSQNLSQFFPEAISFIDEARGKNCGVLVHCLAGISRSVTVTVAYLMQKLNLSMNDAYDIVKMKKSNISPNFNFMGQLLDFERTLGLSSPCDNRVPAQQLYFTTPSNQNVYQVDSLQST
compound,measurement,setting,value
CC(N)(C(=O)O)c1ccc(C(=O)O)cc1 (stereo not drawn),inhibition,[1],5.26% (inactive)
NCCCC(=O)O,inhibition,[1],-6.87% (inactive)
CC(C)(C)NCC(O)c1ccc(O)c(CO)c1 (stereo not drawn),inhibition,[1],2.6% (inactive) and 2.52% (inactive)
CC(=O)C(C)=O,inhibition,[1],6.21% (inactive)
NC(CCCP(=O)(O)O)C(=O)O (stereo not drawn),inhibition,[1],-5.37% (inactive)
CN1CCc2c(cc(O)c(O)c2Cl)C(c2cccc(Cl)c2)C1 (stereo not drawn),inhibition,[1],-5.57% (inactive)
C[N+](C)(C)CCCCCC[N+](C)(C)C,inhibition,[1],5.27% (inactive) and -2.94% (inactive)
CC(C)CN(C)c1nc(N)c(C(=O)N=C(N)N)nc1Cl,inhibition,[1],-3.31% (inactive)
CN(C)C(=O)C(CCN1CCC(O)(c2ccc(Cl)cc2)CC1)(c1ccccc1)c1ccccc1,inhibition,[1],-2.62% (inactive)
OC1(c2ccc(Cl)cc2)CCN(Cc2c[nH]c3ccccc23)CC1,inhibition,[1],21.4% (inactive)
NC1CCN(O)C1=O (stereo not drawn),inhibition,[1],2.51% (inactive)
COC(=O)[C@H](NC(=O)c1cc(-c2ccccc2)nc2ccccc12)c1ccccc1,inhibition,[1],1.92% (inactive)
Oc1cc(O)c2c(c1)O[C@H](c1ccc(O)c(O)c1)[C@@H](O)C2,inhibition,[1],2.87% (inactive)
Nc1nc2c(ncn2COC(CO)CO)c(=O)[nH]1,inhibition,[1],3.53% (inactive)
N[C@@H](COP(=O)(O)O)C(=O)O,inhibition,[1],2.62% (inactive)
NC1(C(=O)O)CCCCC1,inhibition,[1],-2.27% (inactive)
N=C1Sc2ccccc2C2=NCCCN12,inhibition,[1],9.36% (inactive)
NCCCCCCNS(=O)(=O)c1cccc2c(Cl)cccc12,inhibition,[1],7.85% (inactive)
Brc1ccc([C@H]2CN3CCSC3=N2)cc1,inhibition,[1],123% (active)
CNCC[C@@H](Oc1ccc(C(F)(F)F)cc1)c1ccccc1,inhibition,[1],34% (inactive)
N.N.O=C(O)C1(C(=O)O)CCC1.[Pt+2],inhibition,[1],3.35% (inactive)
CCN1/C(=C/C(C)=O)Sc2ccc(OC)cc21,inhibition,[1],9.38% (inactive)
CC(N)=NCCC[C@H](N)C(=O)O,inhibition,[1],5.15% (inactive)
O=c1[nH]cc(F)c(=O)[nH]1,inhibition,[1],2.19% (inactive)
CN1CCc2cccc3c2C1Cc1ccc(O)c(O)c1-3 (stereo not drawn),inhibition,[1],-7.51% (inactive)
CCN(CC)C(C)C(=O)N1c2ccccc2Sc2ccccc21 (stereo not drawn),inhibition,[1],40.1% (inactive)
Cc1ccc2c(c1)C(N1CCN(C)CC1)=Nc1cccnc1N2,inhibition,[1],7.3% (inactive)
Cc1ccccc1/C=C/C1=NCCN1,inhibition,[1],3.42% (inactive)
CN(C)CC[C@@H](c1ccc(Br)cc1)c1ccccn1,inhibition,[1],15% (inactive)
NCCCCN,inhibition,[1],-2.36% (inactive)
O=c1cc(N2CCOCC2)oc2c(-c3ccccc3)cccc12,inhibition,[1],15.7% (inactive)
Nc1nc(N)c2nc(CNc3ccc(C(=O)NC(CCC(=O)O)C(=O)O)cc3)cnc2n1 (stereo not drawn),inhibition,[1],10.5% (inactive)
CCOC(=O)Nc1ccc(NCc2ccc(F)cc2)nc1N,inhibition,[1],3.93% (inactive)
CC(=O)OCC1=C(C(=O)O)N2C(=O)[C@@H](NC(=O)CSc3ccncc3)[C@H]2SC1,inhibition,[1],6.67% (inactive)
CC(=O)Nc1c(I)c(NC(C)=O)c(I)c(C(=O)O)c1I,inhibition of aggregation,[2],21.1% (inactive)
same,nuclei count,[2],102%
same,inhibition,[3],-43.7% (inactive)
same,nuclei count,[3],126%
same,z-score,[4]; [12],0.431
same,z-score,[4]; [13],0.292
same,z-score,[4]; [14],-0.145
same,inhibition,[5],11.3% (inactive)
same,fluorescence slope,[6],-0.491 (inactive)
same,NADPH fluorescence slope,[7],-2.1e-05 (inactive)
same,slope,[8],0.00549 (inactive)
same,outcome,[9],inactive
same,inhibition,[1],0.515% (inactive)
same,inhibition,[10],-2.38% (inactive)
same,inhibition,[11],5.34% (inactive)
NS(=O)(=O)c1cc2c(cc1C(F)(F)F)NCNS2(=O)=O,inhibition of aggregation,[2],0% (inactive)
same,nuclei count,[2],106%
same,inhibition,[3],-96.4% (inactive)
same,nuclei count,[3],114%
same,z-score,[4]; [12],-1.02
same,z-score,[4]; [13],0.57
same,z-score,[4]; [14],-0.708
same,inhibition,[5],3.45% (inactive)
same,fluorescence slope,[6],-0.444 (inactive)
same,NADPH fluorescence slope,[7],-4.4e-05 (inactive)
same,slope,[8],0.00463 (inactive)
same,outcome,[9],inactive
same,inhibition,[1],-11.3% (inactive)
same,inhibition,[10],5.25% (inactive)
same,inhibition,[11],24.3% (inactive)
Cc1cccc(Nc2ccccc2C(=O)O)c1C,inhibition of aggregation,[2],-13.5% (inactive)
same,nuclei count,[2],100%
same,inhibition,[3],-91.2% (inactive)
same,nuclei count,[3],118%
same,z-score,[4]; [12],-1.12
same,z-score,[4]; [13],0.675
same,z-score,[4]; [14],-0.849
same,inhibition,[5],19% (inactive)
same,fluorescence slope,[6],-0.511 (inactive)
same,NADPH fluorescence slope,[7],-5.8e-05 (inactive)
same,slope,[8],0.00454 (inactive)
same,outcome,[9],inactive
same,inhibition,[1],25.5% (inactive)
same,inhibition,[10],8.41% (inactive)
same,inhibition,[11],14% (inactive)
OC(CCN1CCCCC1)(c1ccccc1)C1CCCCC1 (stereo not drawn),inhibition of aggregation,[2],11.9% (inactive)
same,nuclei count,[2],107%
same,inhibition,[3],-31.1% (inactive)
same,nuclei count,[3],119%
same,z-score,[4]; [12],0.0708
same,z-score,[4]; [13],1.69
same,z-score,[4]; [14],-1.17
same,inhibition,[5],21.2% (inactive)
same,fluorescence slope,[6],-0.528 (inactive)
same,NADPH fluorescence slope,[7],-8.4e-05 (inactive)
same,slope,[8],0.00465 (inactive)
same,outcome,[9],inactive
same,inhibition,[1],1.25% (inactive) and 22.1% (inactive)
same,inhibition,[10],0.614% (inactive)
same,inhibition,[11],-5.26% (inactive)
CN(C)CCCN1c2ccccc2Sc2ccccc21,inhibition of aggregation,[2],3.5% (inactive)
same,nuclei count,[2],100%
same,inhibition,[3],3.6% (inactive)
same,nuclei count,[3],110%
same,z-score,[4]; [12],0.654
same,z-score,[4]; [13],0.845
same,z-score,[4]; [14],-0.156
same,inhibition,[5],11.3% (inactive)
same,fluorescence slope,[6],-0.511 (inactive)
same,NADPH fluorescence slope,[7],-7e-05 (inactive)
same,slope,[8],0.00267 (inactive)
same,outcome,[9],inactive
same,inhibition,[1],8.93% (inactive) and 48% (inactive)
same,inhibition,[10],6.01% (inactive)
same,inhibition,[11],34.6% (inactive)
CC(=O)OC[C@H]1O[C@@H](n2ncc(=O)[nH]c2=O)[C@H](OC(C)=O)[C@@H]1OC(C)=O,inhibition of aggregation,[2],14.3% (inactive)
same,nuclei count,[2],77.3%
same,inhibition,[3],-22.1% (inactive)
same,nuclei count,[3],116%
same,z-score,[4]; [12],1.58
same,z-score,[4]; [13],-1.02
same,z-score,[4]; [14],0.322
same,inhibition,[5],-0.828% (inactive)
same,fluorescence slope,[6],-0.468 (inactive)
same,NADPH fluorescence slope,[7],-5.4e-05 (inactive)
same,slope,[8],0.0044 (inactive)
same,inhibition,[1],-10.6% (inactive)
same,inhibition,[10],13.3% (inactive)
same,inhibition,[11],-14.5% (inactive)
Cc1cccc(N2CN=c3s/c(=C\c4ccncc4)c(=O)n3C2)c1,inhibition of aggregation,[2],13.2% (inactive)
same,nuclei count,[2],99.6%
same,inhibition,[3],-56.6% (inactive)
same,nuclei count,[3],121%
same,z-score,[4]; [12],-0.505
same,z-score,[4]; [13],-1.69
same,z-score,[4]; [14],1.18
same,inhibition,[5],-10.5% (inactive)
same,fluorescence slope,[6],-0.334 (inactive)
same,NADPH fluorescence slope,[7],5.8e-06 (inactive)
same,slope,[8],0.00412 (inactive)
same,outcome,[9],inactive
same,inhibition,[1],22.1% (inactive)
same,inhibition,[10],10.3% (inactive)
same,inhibition,[11],-3.47% (inactive)

# Source: PubChem BioAssay
